# PubChem BioAssay (NCATS)
# A number with no mark means an inactive call. Activity calls are given as the source filed them. Rule as the data show it: active = potency below about 10 µM; inactive = the rest.
# Molecular target: Lysosomal acid glucosylceramidase (Homo sapiens) (UniProt P04062)
# Assay: Glucocerebrosidase-p2 (AID 348)
# Details: purified GBA, blue fluorogenic substrate, 40 min
# Excerpt: Beta-glucocerebrosidase catalyzes the hydrolysis of beta-glucocerebroside to glucose and ceramide. The inherited deficiency of beta-glucocerebrosidase results in Gaucher disease, which is characterized by a wide variety of symptoms including hepatosplenomegaly, anemia, thrombocytopenia, bony lesions and bone marrow infiltration with characteristic storage cells, known as Gaucher cells. There are also forms of the disorder affecting the central nervous system. Patients with the same genotypes can manifest with diverse clinical presentations and it is believed that improper folding and trafficking of beta-glucocerbrosidase may contribute to the phenotypes observed.
# Low molecular weight molecules, acting as chaperones, may potentially restore trafficking of misfolded beta-glucocerebrosidase from the endoplasmic reticulum to the lysosomes, thereby enhancing functional lysosomal beta-glucocerebrosidase activity.
# Using normal beta-glucocerebrosidase, an assay was developed to screen for small molecule inhibitors that could potentially act as molecular chaperones on the mutant forms [developed with NIH investigator Dr. Ellen Sidransky#s laboratory]. Two pro-fluorescent substrates were chosen for two screens against a small molecule library. One beta-glucocerebrosidase assay used Resorufin beta-D-Glucopyranoside (Marker Gene Technology Inc.), generating a red fluorescent product. The second assay used […] fluorescent product. The Km for the Resorufin beta-D-Glucopyranoside and Fluorescein di-beta-D-Glucopyranoside were determined to be 71.2 uM and 855 uM, respectively. The IC50 values of Conduritol B Epoxide, a known glucocerebrosidase inhibitor, were determined to be 87.5 uM and 117 uM, respectively. The use of two difference pro-fluorescent substrates in the screens helped to eliminate false positives. All compounds were screened in a titration series resulting in AC50s (e.g., IC50s or EC50s). Data normalization and AC50 calculations were accomplished using GeneData software.
# NCGC Assay Protocol Summary
# Both enzyme and substrate were diluted in buffer composed of 50mM citric acid/KH2PO4, 10mM sodium taurocholate and 0.01% tween-20 at pH 5.9. The final concentration of the enzyme was 0.2 nM in both assays. The compound library was titrated in 7 to 15 concentrations for the primary screens with a final concentration ranging from 0.6 nM to 50 uM. This particular assay protocol is for the "blue" substrate, and it was performed in 1536-well plate format as follows:
# Blue fluorescence substrate assay:
# 1 uL substrate (final concentration of 80 uM)
# Incubate at room temperature (RT) for 40 minutes
# 3 uL stop solution (1 M NaOH and 1 M glycine in water)
# Read the plate in Viewlux plate reader (Ex=365(10) and Em=440(10)).
# Potency is read from the fitted curve at half-maximal effect.
# Lysosomal acid glucosylceramidase (Homo sapiens), sequence (P04062 whole entry, looked up): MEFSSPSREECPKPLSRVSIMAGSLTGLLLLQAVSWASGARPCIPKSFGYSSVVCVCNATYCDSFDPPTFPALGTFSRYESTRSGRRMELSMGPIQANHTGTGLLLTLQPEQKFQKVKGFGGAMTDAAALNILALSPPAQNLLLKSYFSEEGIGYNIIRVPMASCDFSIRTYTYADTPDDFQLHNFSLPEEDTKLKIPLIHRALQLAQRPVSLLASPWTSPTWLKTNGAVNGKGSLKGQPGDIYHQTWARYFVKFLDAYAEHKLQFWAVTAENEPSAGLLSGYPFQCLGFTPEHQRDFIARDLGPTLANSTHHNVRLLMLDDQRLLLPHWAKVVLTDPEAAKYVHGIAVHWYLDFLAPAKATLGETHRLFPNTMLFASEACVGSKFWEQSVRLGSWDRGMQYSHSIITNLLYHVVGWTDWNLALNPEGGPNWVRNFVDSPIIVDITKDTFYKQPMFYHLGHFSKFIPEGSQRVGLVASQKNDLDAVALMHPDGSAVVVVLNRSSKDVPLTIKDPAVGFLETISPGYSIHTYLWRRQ
row,Structure (SMILES),Potency
1,c1csc(CN2CCCC3(CCNCC3)C2)n1,> 11.4 µM
2,C[C@@H](O)CN(CCN(C[C@@H](C)O)C[C@@H](C)O)C[C@@H](C)O.O=[N+]([O-])O.[Cu],> 11.4 µM
3,C[C@@]12CC[C@H](O[C@@H]3O[C@H](CO)[C@@H](O)[C@H](O)[C@@H]3O)C[C@@H]1CC[C@H]1[C@H]2CC[C@@]2(C)[C@@H](C3=CCOC3=O)CC[C@]12O,> 11.4 µM
4,C[C@@]12CC[C@H](O)C[C@@H]1CC[C@@H]1[C@@H]2CC[C@@]2(C)[C@@H](C3=CC(=O)OC3)[C@H](O)C[C@]12O,> 11.4 µM
5,CC[C@@](O)(C(=O)O)c1cc2n(c(=O)c1CO)Cc1cc3ccccc3nc1-2,> 11.4 µM
6,N#CCCCC[N+]12CN3CN(CN(C3)C1)C2,> 11.4 µM
7,CSCC[C@@H](N)P(C)(=O)O,> 11.4 µM
8,O[C@H](CN1CC1)[C@@H](O)CN1CC1,> 11.4 µM
9,C[As+](C)(c1ccc(Br)c([N+](=O)[O-])c1)c1ccc(Br)c([N+](=O)[O-])c1.O=[N+]([O-])O,> 11.4 µM
10,C[C@H](CN(C)C)C(C#N)(c1ccccc1)c1ccccc1,> 11.4 µM
11,O=C(C[C@H](c1ccccc1)c1c(O)c2ccccc2oc1=O)c1ccccc1,> 11.4 µM
12,COC(=O)c1c(C)ccc2c(O)c3c(cc12)C(=O)c1c2c(cc(O)c1C3=O)[C@@]1(C)O[C@@](C)(O2)[C@@H](O)[C@H](N(C)C)[C@H]1O,> 11.4 µM
13,c1cc(C2N3CCCN2CC3)ccn1 (stereo not given),> 11.4 µM
14,O=[N+]([O-])c1cc(-c2ccc([As](=O)(O)O)cc2)ccc1[As](=O)(O)O,> 11.4 µM
15,O=C(O)C(=O)Cc1ccc2c(c1)OCO2,> 11.4 µM
16,O=C(O)c1cc[c]([Hg][S]c2ncnc3nc[nH]c23)cc1,0.146 µM (active)
17,C1C[C@@H]2CN(CCCN3CCOCC3)[C@@H](C1)O2,> 11.4 µM
18,Cc1ncc([N+](=O)[O-])n1CCN=[N+]=[N-],> 11.4 µM
19,O=C(O)[C@H]1C2c3ccccc3C(c3ccccc32)[C@@H]1C(=O)NCC1CC1,> 11.4 µM
20,COc1cc2c(cc1OC)[C@@]13CCN4C=C5CCO[C@H]6CC(=O)N2[C@@H]1[C@@H]6[C@H]5C[C@H]43,> 11.4 µM

row,Structure (SMILES),Potency
1,COc1cccc2c1C(=O)c1c(O)c3c(c(O)c1C2=O)C[C@](O)(/C(C)=N\O)C[C@@H]3O[C@H]1C[C@H](N)[C@@H](O)[C@H](C)O1,> 11.4 µM
2,O=S(=O)(Nc1nccs1)c1ccc([As](=O)(O)O)cc1,> 11.4 µM
3,FC(F)(F)c1nc2ccc(SSc3ccc4nc(C(F)(F)F)[nH]c4c3)cc2[nH]1,> 11.4 µM
4,C[C@H]1CC[C@@]2(NC1)O[C@@H]1C[C@@H]3[C@@H]4CC=C5C[C@@H](O)CC[C@]5(C)[C@@H]4CC[C@]3(C)[C@H]1[C@@H]2C,> 11.4 µM
5,NC[C@@H](Cc1ccccc1)P(=O)(O)O,> 11.4 µM
6,NNc1nncn1N,> 11.4 µM
7,COc1ccc(C[C@@H](N)c2ccc(OC)cc2)cc1,> 11.4 µM
8,O=[As](O)(O)c1ccc(Cc2ccc([As](=O)(O)O)cc2)cc1,> 11.4 µM
9,O=C(O)C[C@H]1OCC=C2CN3CC[C@@]45C6=CC(=O)C(=O)C([N+](=O)[O-])=C6N[C@H]4[C@H]1[C@H]2C[C@@H]35,> 11.4 µM
10,N=C(N)SCc1ccc(Cl)c2ccccc12 (tested in a mixture with another compound),> 11.4 µM
11,c1ccc2c([C@@H]3CCN(CCN4CCOCC4)C3)c[nH]c2c1,> 11.4 µM
12,O=C(Oc1ccccc1)N1CCC[C@@]2(CCN(Cc3nccs3)C2)C1,> 11.4 µM
13,O=[As](O)(O)c1ccc2nc3cc([As](=O)(O)O)ccc3nc2c1,> 11.4 µM
14,Cc1ccc(NC(=[OH+])c2cc3ccccc3cc2O)c(C)c1.Cc1ccc(NC(=[OH+])c2cc3ccccc3cc2O)c(C)c1.[Ni],> 11.4 µM
15,Cc1nc2ccccc2cc1C[N+]12CN3CN(CN(C3)C1)C2,> 11.4 µM
16,NCCc1ccc(S(=O)(=O)O)cc1[N+](=O)[O-],> 11.4 µM
17,NNc1c(C(N)=O)c2c(N)ncnc2n1[C@@H]1O[C@H](CO)[C@@H](O)[C@@H]1O,> 11.4 µM
18,Cc1ccc(OP(=O)(Oc2ccc(C)cc2)N2C=Cc3ccccc3[C@H]2C#N)cc1,> 11.4 µM
19,Nc1nc(N)c(N=Nc2ccc([As](=O)(O)O)cc2)c(=O)[nH]1,> 11.4 µM
20,CN(C)CCCc1c[nH]c2ccccc12,> 11.4 µM
